These targets were tested with Nc1ncnc2c1ncn2[C@@H]1O[C@H](COP(=O)(O)OP(=O)(O)OP(=O)(O)O)[C@@H](O)[C@H]1O [adenosine 5'-triphosphate] (assay: log2 fold change of tryptic peptide abundance, ligand vs vehicle (limited proteolysis) (log2 ratio); higher = more trypsin-susceptible (destabilized)). Conditions: ligand concentration: 5 mM; sample: E. coli desalted lysate; replicate design: treated before aliquoting.
Description: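 HT-PELSA: desalted E. coli K-12 BW25113 lysate (with 12 mM MgCl2) incubated with 5 mM ATP (pH 7) or water for 30 min at 25 C, then a 4 min trypsin pulse at 22 C. Peptides were quantified by DIA-MS (4 replicates). Value is the peptide log2 fold change (treated/control); negative = stabilized. Scale: negative = ligand-stabilized region.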
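Also: lysate desalted by size exclusion to strip endogenous ATP, peptide intensities built from DIA-NN precursor signals, and peptides missing any value discarded before comparison.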

Sequence of UniProt P31663 (P31663 whole entry): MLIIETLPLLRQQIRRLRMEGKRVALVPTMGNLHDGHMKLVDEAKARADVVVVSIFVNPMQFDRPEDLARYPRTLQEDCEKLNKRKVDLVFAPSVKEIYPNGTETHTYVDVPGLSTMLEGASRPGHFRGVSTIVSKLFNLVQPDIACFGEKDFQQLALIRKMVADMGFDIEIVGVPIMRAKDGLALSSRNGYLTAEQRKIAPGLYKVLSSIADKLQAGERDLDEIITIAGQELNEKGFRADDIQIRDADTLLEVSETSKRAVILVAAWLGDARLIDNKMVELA
Sequence of UniProt P04693 (P04693 whole entry): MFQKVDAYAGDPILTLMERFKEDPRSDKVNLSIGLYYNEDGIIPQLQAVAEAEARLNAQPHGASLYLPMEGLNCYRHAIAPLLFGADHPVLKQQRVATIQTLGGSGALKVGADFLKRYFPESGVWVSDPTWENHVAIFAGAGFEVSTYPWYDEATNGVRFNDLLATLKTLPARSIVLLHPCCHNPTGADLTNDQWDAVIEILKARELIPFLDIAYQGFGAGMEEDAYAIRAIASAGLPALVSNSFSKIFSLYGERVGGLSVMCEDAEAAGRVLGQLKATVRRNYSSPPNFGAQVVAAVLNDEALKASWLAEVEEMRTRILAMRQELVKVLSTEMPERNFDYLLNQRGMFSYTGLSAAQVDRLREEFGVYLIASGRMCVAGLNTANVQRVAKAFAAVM
Sequence of UniProt P27126 (P27126 whole entry): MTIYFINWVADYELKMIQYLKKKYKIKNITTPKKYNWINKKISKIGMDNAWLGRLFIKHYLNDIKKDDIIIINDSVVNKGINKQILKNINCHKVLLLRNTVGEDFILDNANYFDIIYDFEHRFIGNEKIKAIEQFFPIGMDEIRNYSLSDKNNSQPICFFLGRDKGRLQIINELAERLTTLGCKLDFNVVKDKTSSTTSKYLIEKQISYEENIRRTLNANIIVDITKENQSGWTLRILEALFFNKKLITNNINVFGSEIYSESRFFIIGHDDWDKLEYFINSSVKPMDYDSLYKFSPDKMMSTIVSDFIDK
Sequence of UniProt P00805 (P00805 whole entry): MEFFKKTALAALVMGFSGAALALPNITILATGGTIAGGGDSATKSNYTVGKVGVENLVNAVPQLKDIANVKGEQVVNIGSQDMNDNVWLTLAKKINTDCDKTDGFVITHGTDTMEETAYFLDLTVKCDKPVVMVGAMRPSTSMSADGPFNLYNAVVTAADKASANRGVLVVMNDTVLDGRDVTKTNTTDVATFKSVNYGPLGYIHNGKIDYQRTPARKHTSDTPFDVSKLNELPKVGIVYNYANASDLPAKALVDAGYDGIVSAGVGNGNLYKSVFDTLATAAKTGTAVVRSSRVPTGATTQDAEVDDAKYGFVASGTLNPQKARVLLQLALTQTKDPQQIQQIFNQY
Sequence of UniProt P0AEH3 (P0AEH3 whole entry): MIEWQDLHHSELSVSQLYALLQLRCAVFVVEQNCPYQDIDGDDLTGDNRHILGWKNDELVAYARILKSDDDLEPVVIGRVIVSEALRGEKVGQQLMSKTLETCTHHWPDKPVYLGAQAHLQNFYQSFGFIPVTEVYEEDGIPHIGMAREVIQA
Sequence of UniProt P75785 (P75785 whole entry): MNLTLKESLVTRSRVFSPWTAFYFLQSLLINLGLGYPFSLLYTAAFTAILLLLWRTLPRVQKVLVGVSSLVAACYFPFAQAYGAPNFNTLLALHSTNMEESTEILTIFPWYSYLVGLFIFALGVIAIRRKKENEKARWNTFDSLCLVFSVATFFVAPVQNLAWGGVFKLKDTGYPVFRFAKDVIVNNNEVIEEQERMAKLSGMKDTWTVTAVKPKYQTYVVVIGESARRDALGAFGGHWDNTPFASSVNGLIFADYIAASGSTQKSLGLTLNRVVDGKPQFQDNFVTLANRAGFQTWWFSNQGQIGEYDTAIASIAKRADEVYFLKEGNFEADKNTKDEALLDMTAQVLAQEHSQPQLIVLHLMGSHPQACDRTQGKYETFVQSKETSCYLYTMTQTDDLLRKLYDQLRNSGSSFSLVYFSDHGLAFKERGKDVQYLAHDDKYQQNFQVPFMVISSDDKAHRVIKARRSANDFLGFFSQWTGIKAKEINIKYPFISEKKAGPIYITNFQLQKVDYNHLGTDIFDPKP
Sequence of UniProt P0A9L3 (P0A9L3 whole entry): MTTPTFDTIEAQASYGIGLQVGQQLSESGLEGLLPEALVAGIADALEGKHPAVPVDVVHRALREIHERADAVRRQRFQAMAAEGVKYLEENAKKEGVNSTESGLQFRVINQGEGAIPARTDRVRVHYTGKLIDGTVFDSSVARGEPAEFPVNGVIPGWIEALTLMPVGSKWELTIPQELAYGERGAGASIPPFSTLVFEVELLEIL
Sequence of UniProt P32125 (P32125 whole entry): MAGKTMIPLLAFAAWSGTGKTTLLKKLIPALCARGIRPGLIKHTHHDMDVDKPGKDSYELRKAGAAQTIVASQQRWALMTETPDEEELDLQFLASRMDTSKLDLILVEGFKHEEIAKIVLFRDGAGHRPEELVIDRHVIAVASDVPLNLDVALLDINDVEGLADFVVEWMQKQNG
Sequence of UniProt P23331 (P23331 whole entry): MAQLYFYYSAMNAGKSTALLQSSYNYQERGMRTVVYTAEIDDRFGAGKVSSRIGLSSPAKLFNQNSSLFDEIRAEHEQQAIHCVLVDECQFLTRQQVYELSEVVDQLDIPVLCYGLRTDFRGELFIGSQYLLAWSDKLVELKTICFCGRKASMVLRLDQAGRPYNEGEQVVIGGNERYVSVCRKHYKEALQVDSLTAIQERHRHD
Sequence of UniProt P09832 (P09832 whole entry): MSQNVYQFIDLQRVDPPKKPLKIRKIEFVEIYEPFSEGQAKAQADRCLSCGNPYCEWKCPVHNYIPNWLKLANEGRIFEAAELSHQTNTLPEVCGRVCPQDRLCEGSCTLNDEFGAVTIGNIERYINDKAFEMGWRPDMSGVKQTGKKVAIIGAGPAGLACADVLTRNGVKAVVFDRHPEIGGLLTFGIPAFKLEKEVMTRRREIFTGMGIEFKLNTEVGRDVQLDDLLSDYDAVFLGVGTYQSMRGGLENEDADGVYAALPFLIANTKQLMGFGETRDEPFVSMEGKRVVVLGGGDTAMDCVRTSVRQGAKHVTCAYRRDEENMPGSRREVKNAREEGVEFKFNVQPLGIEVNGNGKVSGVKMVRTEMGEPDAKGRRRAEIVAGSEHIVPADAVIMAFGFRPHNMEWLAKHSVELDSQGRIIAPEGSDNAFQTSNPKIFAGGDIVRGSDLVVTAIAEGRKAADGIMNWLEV
Sequence of UniProt P15977 (P15977 whole entry): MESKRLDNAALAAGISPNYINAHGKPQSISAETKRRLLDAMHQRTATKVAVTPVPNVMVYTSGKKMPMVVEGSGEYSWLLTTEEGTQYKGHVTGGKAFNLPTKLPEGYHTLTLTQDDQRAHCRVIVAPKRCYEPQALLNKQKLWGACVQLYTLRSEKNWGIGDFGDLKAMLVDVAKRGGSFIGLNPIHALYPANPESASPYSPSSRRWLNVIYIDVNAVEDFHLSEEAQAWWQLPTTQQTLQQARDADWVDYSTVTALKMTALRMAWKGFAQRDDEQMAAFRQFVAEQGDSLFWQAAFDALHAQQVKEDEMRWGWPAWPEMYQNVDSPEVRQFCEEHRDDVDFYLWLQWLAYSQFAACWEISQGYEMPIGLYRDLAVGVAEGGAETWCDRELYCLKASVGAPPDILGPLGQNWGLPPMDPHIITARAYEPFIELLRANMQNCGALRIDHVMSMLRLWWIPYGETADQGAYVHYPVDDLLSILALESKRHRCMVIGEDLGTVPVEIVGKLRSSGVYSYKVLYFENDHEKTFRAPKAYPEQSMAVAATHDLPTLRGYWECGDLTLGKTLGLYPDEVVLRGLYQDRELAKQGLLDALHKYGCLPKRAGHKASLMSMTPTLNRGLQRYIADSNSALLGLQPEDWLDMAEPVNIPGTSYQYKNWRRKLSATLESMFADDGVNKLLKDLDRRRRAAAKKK
Sequence of UniProt P21345 (P21345 whole entry): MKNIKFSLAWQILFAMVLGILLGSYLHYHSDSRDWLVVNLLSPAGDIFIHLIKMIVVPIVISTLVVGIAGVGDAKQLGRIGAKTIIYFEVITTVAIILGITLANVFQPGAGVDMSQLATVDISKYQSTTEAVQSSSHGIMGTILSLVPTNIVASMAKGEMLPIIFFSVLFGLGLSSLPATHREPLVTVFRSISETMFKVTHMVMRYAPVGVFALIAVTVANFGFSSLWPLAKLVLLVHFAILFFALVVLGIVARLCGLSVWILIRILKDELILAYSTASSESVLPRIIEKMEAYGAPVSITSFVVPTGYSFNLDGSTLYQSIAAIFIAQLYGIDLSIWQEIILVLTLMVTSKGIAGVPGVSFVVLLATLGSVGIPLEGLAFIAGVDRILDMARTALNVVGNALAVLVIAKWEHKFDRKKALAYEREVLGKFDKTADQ
Sequence of UniProt P08390 (P08390 whole entry): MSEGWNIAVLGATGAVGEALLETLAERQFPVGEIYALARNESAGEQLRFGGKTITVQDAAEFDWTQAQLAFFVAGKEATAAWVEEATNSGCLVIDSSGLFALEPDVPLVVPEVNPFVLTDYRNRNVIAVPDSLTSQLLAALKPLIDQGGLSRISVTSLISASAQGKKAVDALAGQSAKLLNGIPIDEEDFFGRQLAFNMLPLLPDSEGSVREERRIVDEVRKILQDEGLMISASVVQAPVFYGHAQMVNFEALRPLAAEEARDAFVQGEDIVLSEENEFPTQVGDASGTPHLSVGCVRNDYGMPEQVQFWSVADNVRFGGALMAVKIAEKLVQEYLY
Sequence of UniProt P27848 (P27848 whole entry): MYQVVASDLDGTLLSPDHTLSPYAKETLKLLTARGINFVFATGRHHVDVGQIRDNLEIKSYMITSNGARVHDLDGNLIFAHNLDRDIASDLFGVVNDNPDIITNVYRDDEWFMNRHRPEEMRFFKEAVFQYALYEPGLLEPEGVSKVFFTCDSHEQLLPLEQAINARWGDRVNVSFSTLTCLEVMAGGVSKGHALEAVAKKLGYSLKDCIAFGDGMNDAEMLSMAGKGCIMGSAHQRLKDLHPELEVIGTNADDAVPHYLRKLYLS

How did the log2 fold change turn out when “UniProt P77252 (peptide sequence: DEPLTLLK, peptide start residue: 148)” was run?
Its log2 fold change is 0.328.

Which log2 fold change does the source give for “UniProt P23837 (peptide sequence: EITEQYEGK, peptide start residue: 451)” here?
The log2 fold change was -1.72.

Which log2 fold change does the source give for “UniProt P0AG16 (peptide sequence: TFIMPGQQLR, peptide start residue: 334)” here?
The log2 fold change was -0.26.

For “UniProt P32125 (peptide sequence: AGAAQTIVASQQR, peptide start residue: 63)”, which log2 fold change is on record?
Its log2 fold change is -0.686.

Which log2 fold change does the source give for “UniProt P15977 (peptide sequence: RKLSATLESMFADDGVNK, peptide start residue: 661)” here?
The log2 fold change was -0.78.

For “UniProt P04693 (peptide sequence: HAIAPLLFGADHPVLKQQR, peptide start residue: 77)”, which log2 fold change is on record?
Its log2 fold change is 0.961.

For “UniProt P27126 (peptide sequence: IGMDNAWLGR, peptide start residue: 45)”, which log2 fold change is on record?
The log2 fold change was -0.467.

How did the log2 fold change turn out when “UniProt P31663 (peptide sequence: VLSSIADKLQAGER, peptide start residue: 207)” was run?
The log2 fold change was -3.26.

With “UniProt P75785 (peptide sequence: SLGLTLNR, peptide start residue: 266)” as the target, how does the log2 fold change read?
Its log2 fold change is -0.884.

For “UniProt P31680 (peptide sequence: LMSEHHPDKLVAK, peptide start residue: 228)”, which log2 fold change is on record?
The log2 fold change was -0.381.

How did the log2 fold change turn out when “UniProt P77148 (peptide sequence: ILLGEYFR, peptide start residue: 100)” was run?
Its log2 fold change is -0.452.

“UniProt P23331 (peptide sequence: TVVYTAEIDDR, peptide start residue: 33)” was tested. Which log2 fold change did it give?
Its log2 fold change is -1.64.

For “UniProt P0A9K7 (peptide sequence: HVGGDELDKLLAGK, peptide start residue: 224)”, which log2 fold change is on record?
Its log2 fold change is -0.493.

For “UniProt P08390 (peptide sequence: AVDALAGQSAK, peptide start residue: 168)”, which log2 fold change is on record?
The log2 fold change was 0.237.

For “UniProt P25519 (peptide sequence: IDRDEENKPNR, peptide start residue: 329)”, which log2 fold change is on record?
Its log2 fold change is -1.08.

Which log2 fold change does the source give for “UniProt P05707 (peptide sequence: VGSKHNSGYSAAK, peptide start residue: 146)” here?
Its log2 fold change is -3.4.

Which log2 fold change does the source give for “UniProt P77272 (peptide sequence: LRLGVHDSSLVDPNIK, peptide start residue: 33)” here?
Its log2 fold change is 0.714.

How did the log2 fold change turn out when “UniProt P52612 (peptide sequence: DRGQHVLLIMDSLTR, peptide start residue: 262)” was run?
The log2 fold change was -1.35.

How did the log2 fold change turn out when “UniProt P09832 (peptide sequence: HVTCAYR, peptide start residue: 313)” was run?
The log2 fold change was 0.367.

“UniProt P21345 (peptide sequence: EVLGKFDKTADQ, peptide start residue: 426)” was tested. Which log2 fold change did it give?
Its log2 fold change is -1.41.

How did the log2 fold change turn out when “UniProt P43672 (peptide sequence: LMLGQLQADSGR, peptide start residue: 364)” was run?
Its log2 fold change is -0.906.

“UniProt P77316 (peptide sequence: HGDIFGHEFMGEVVETGKDVK, peptide start residue: 54)” was tested. Which log2 fold change did it give?
The log2 fold change was -0.836.

How did the log2 fold change turn out when “UniProt P0A800 (peptide sequence: IGNRFDLVLVAAR, peptide start residue: 13)” was run?
The log2 fold change was -0.922.

“UniProt P0ACP7 (peptide sequence: TRFVAEETR, peptide start residue: 25)” was tested. Which log2 fold change did it give?
The log2 fold change was 1.38.

Which log2 fold change does the source give for “UniProt P24232 (peptide sequence: MFTHNPELKEIFNMSNQR, peptide start residue: 32)” here?
Its log2 fold change is -1.5.

For “UniProt P77399 (peptide sequence: TQGNYPATER, peptide start residue: 240)”, which log2 fold change is on record?
The log2 fold change was -0.418.

For “UniProt P00805 (peptide sequence: SVFDTLATAAK, peptide start residue: 274)”, which log2 fold change is on record?
The log2 fold change was 0.366.

For “UniProt P07023 (peptide sequence: KVEHWFGDYAQR, peptide start residue: 345)”, which log2 fold change is on record?
The log2 fold change was 0.528.

For “UniProt P08200 (peptide sequence: AAIEYAIANDRDSVTLVHK, peptide start residue: 212)”, which log2 fold change is on record?
Its log2 fold change is -0.698.

Which log2 fold change does the source give for “UniProt P00934 (peptide sequence: LYNLKDHNEQVSFAQAVTQGLGK, peptide start residue: 3)” here?
Its log2 fold change is -1.05.

Which log2 fold change does the source give for “UniProt P0AA41 (peptide sequence: LLAQQFEQHQIQKR, peptide start residue: 72)” here?
The log2 fold change was -1.05.

For “UniProt P43329 (peptide sequence: IAEELKTEPGGCIGYK, peptide start residue: 142)”, which log2 fold change is on record?
The log2 fold change was -2.41.

For “UniProt P0AEH3 (peptide sequence: VGQQLMSK, peptide start residue: 91)”, which log2 fold change is on record?
The log2 fold change was 0.523.

For “UniProt P0A9L3 (peptide sequence: VINQGEGAIPARTDR, peptide start residue: 108)”, which log2 fold change is on record?
Its log2 fold change is 0.513.

How did the log2 fold change turn out when “UniProt P0A9B6 (peptide sequence: SLQSLPWR, peptide start residue: 82)” was run?
Its log2 fold change is -0.912.

“UniProt P13000 (peptide sequence: TAGYKPVASGSEK, peptide start residue: 34)” was tested. Which log2 fold change did it give?
Its log2 fold change is -1.41.

With “UniProt P0AEK2 (peptide sequence: ALSDDQRAGILAQVPAGR, peptide start residue: 191)” as the target, how does the log2 fold change read?
The log2 fold change was 0.83.

With “UniProt P27848 (peptide sequence: GHALEAVAK, peptide start residue: 192)” as the target, how does the log2 fold change read?
Its log2 fold change is 0.631.

Which log2 fold change does the source give for “UniProt P22634 (peptide sequence: LVDSGAAIAR, peptide start residue: 224)” here?
The log2 fold change was 0.312.

With “UniProt P39407 (peptide sequence: EFFDPLR, peptide start residue: 90)” as the target, how does the log2 fold change read?
Its log2 fold change is 0.583.

From the supplement of paper PMC12819154, “High-throughput peptide-centric local stability assay extends protein–ligand identification to membrane proteins, tissues and bacteria” (Nature Structural & Molecular Biology, 2025)
